ChEMBL document CHEMBL3988442, “University of Dundee, Small-Polar-MMV Screening Library” (2021)
Among all 48,000 compounds or so, about 13,000 (27%) showed an effect of 50% or more. Some of the results follow.

Each molecule was assayed on Wolbachia pipientis (assay: Anti-Wolbachia Cell-Based Screen). Conditions: 5 µM.
Format: functional
Design: scale not given: in the data most compounds retested in dose-response had high values

Structure (SMILES)	Percent Effect [%]
CC(C)c1nc2c(n1C)CCN(CC(=O)Nc1ccnn1C(C)C)C2	120.4
CN(Cc1cccnc1)C1CC2(CCN(C(=O)c3ccnnc3)CC2)C1	9.482
O=C(NCC(c1ccccc1)N1CCOCC1)Nc1cn[nH]c1 (centres undefined)	127.8
CN(C(=O)CN1CCc2nn(C)c(=O)cc2C1)c1nccs1	-17.97
CCC1CN(C(=O)c2ccccc2N2CCCC2)CCN1C(C)C (centres undefined)	-3.455
O=C(Nc1ccc(N2CCCCC2)cn1)C1CCCN1C(=O)C1CC1 (centres undefined)	5.13
CC(C)(C)c1ccc(S(=O)(=O)CCNC(=O)c2cnccn2)cc1	-1.994
COCc1nc(CNc2cccc(-c3nc(C)c(C)o3)c2)cs1	-0.1423
c1cnn(CC2CN(CC3CCCC3)CCO2)c1 (centres undefined)	7.004
O=C(c1cccnc1-n1cncn1)N1CCN(c2ccccc2)CC1	-6.157
O=C(O)C(F)(F)F.O=C(c1ccccc1)N1CCCC2(CCN2Cc2cccc(F)c2)C1 (centres undefined)	106.4
Cc1noc(C)c1CN1CCOCC12CCN(c1ncccn1)CC2.O=C(O)C(F)(F)F	113.5
O=C(NCC1Cn2nnc(-c3ccsc3)c2CO1)N1CCCC1 (centres undefined)	-5.299
Cc1cc(-c2cccc(C(=O)O)c2)nc(C2CCN(C(C)C)CC2)n1	102.4
CCCN(Cc1nccn1C)C(=O)C(CC)Nc1cccc(OC)c1 (centres undefined)	-30.45
COCCCN(Cc1cnc(-c2cccs2)nc1)C1CCN(C)CC1	117
CNC(=O)CN1CCO[C@H]2CN(C(=O)C3CC3)C[C@H]21.O=C(O)C(F)(F)F	8.052
CC(C)Nc1cc(N2CCC(n3cc(CCO)nn3)CC2)ncn1	96.69
O=C(Nc1ccccn1)C1CCN(Cc2cccc3c2OCCO3)CC1	88.18
O=C(CCc1n[nH]c2c1CCCC2)N1C[C@@H]2CC[C@H](C1)N(CC1CC1)C2	3.665
NC(=O)c1sc2ccccc2c1C1CCN(S(=O)(=O)N2CCOCC2)C1 (centres undefined)	162.8
CC(C)(C)C(O)CN1CCN(Cc2ccc(C#N)cc2)CC1 (centres undefined)	1.533
CN(C)C(=O)c1cccnc1SCc1ccccc1C#N	100.1
CC(=O)N1CCC(N[C@@H]2CO[C@H](CNC(=O)C3CCCC3)[C@H]2O)CC1	-17.04
Cc1ncsc1CN1C[C@H](C(=O)N2CCCO2)[C@@H]2CCO[C@@H]2C1.O=C(O)C(F)(F)F.O=C(O)C(F)(F)F	-11.3

Structure (SMILES)	Percent Effect [%]
CS(=O)(=O)Cc1cc(Cl)c2c(c1)OCCCO2	18.55
Cc1ccccc1C(=O)CN1C(=O)c2ccccc2CS1(=O)=O	-19.77
CSc1ncc(C(=O)NCc2cc3n(n2)CCCN(CC(C)C)C3)cn1	10.82
O=C(c1ccnc(N2CCOC(C(F)(F)F)C2)c1)N1CCOCC1 (centres undefined)	126.7
N#Cc1cccc(C(=O)N2CCC(Nc3cccnn3)CC2)c1	94.09
CC(=O)NCC(=O)N(CCN1CCOCC1)Cc1ccco1	-7.485
COc1cccc(F)c1C(C)NC(=O)NCCc1ccc(C)nc1 (centres undefined)	1.538
Cc1nc2c(c(=O)[nH]1)CCN(Cc1ccc3c(c1)CCCN3C)C2	94.44
COc1cccc(CN2CCN(c3cccc(C(C)C)n3)CC2)c1F	77.06
O=C(NCCNc1cnccn1)c1scnc1Cl	1.056
O=C(O)C(F)(F)F.O=S(=O)(C1CC1)N1C[C@H](Oc2ccccn2)[C@H]2OCCC[C@H]21	9.296
CCN(CC)S(=O)(=O)N1CC[C@H](c2ccccc2)[C@@H]2[C@H]1CCCCN2C	135.6
Cc1nc(CN(C)Cc2nc(-c3ccccc3)no2)co1	-6.169
Cc1ccc([C@@H]2CN(C(=O)c3cccnn3)C[C@H]2NC(=O)C2CC2)cc1	2.45
COc1ccc(C(N)c2cccc(S(C)(=O)=O)c2)cc1 (centres undefined)	4.589
O=C(NC1CCC1)[C@@H]1CCO[C@@H]2CCN(CCc3ccccc3)C[C@H]21.O=C(O)C(F)(F)F	10.39
CCN(C)C[C@H]1CC[C@@H](Cc2ccc3c(cnn3C)c2)O1	-8.878
CN(C)CCN1CCCC12CCCN(Cc1ccco1)C2.O=C(O)C(F)(F)F.O=C(O)C(F)(F)F.O=C(O)C(F)(F)F (centres undefined)	-6.586
Cc1cc(-c2nn(C)c(Cl)c2CN2CCCCC(N)C2)no1 (centres undefined)	-8.809
CCNC(=O)CN1CCN(c2cc(C)nc(-c3ccncc3)n2)CC1	108.7
CCNC(=O)N(C)Cc1ccc(SC)c(OC)c1	-16.12
CCN(CC)S(=O)(=O)c1ccc2c(c1)N(Cc1ccncc1)C(=O)CS2	122
O=C(C1CCOCC1)N1CCOC(CC2CCCCC2)C1 (centres undefined)	10.22
CCN(Cc1ccccc1)C1CCN(c2cc(C)nn2C)C1=O (centres undefined)	8.776
COc1ccnc(N2CCN(C(C)c3nc(C)no3)CC2)n1 (centres undefined)	-3.819

Structure (SMILES)	Percent Effect [%]
Cc1nc2oc(C(=O)N3CCOCC3)c(N)c2c2c1CCCC2	117.9
CN1C(=O)CC(C(=O)O)C12CCN(Cc1cc(F)ccc1Cl)CC2 (centres undefined)	-13.17
CC(C)n1ccnc1C1CCCN(c2nc3ccccc3s2)C1 (centres undefined)	8.79
O=C(O)C(F)(F)F.O=C(c1ccco1)N1CCCC2(CN(Cc3ccc(F)cc3)CCO2)C1 (centres undefined)	-3.961
CC(NC(=O)Cn1cccnc1=O)c1ccc(OC(F)(F)F)cc1 (centres undefined)	5.256
CC(=O)N1CCN(Cc2ccc(F)c(C(F)(F)F)c2)CC(O)C1 (centres undefined)	-17.39
COc1cc(CN(C)C(=O)NCc2nccs2)ccc1SC	-21.32
COCCCN1CC2(CCN(Cc3ncc[nH]3)CC2)CC1=O	10.5
Cc1ccccc1CCCN1C(=O)CC2(CCSC2)C1=O (centres undefined)	0.3605
CN(Cc1ccc(-n2cccn2)cc1)Cc1cnc(N(C)C)nc1	-6.821
O=C1CN(Cc2cn(CC3CCN(C4CCSCC4)CC3)nn2)CCN1	-10.54
CCc1cnc(N)nc1NCCn1cc(Cl)cn1	-1.568
CCc1nc(C)c([C@H]2CN(C)C[C@@H]2C(=O)NCCc2cnccn2)[nH]1	-9.925
CN1CCOC(C(=O)Nc2nc(-c3ccccc3F)n[nH]2)C1 (centres undefined)	-6.828
COc1cc(CNC(=O)Nc2nncs2)ccc1O	-8.608
CC(=O)N1CCOCC2(CCN(Cc3ccc(C)s3)CC2)C1.O=C(O)C(F)(F)F	-6.944
NC(=O)C1CCN(C(=O)C2SCCc3sccc32)CC1 (centres undefined)	-9.27
Cc1ccc2c(n1)N(CC(C)C)CCN(C(=O)Cc1ccccn1)C2.O=C(O)C(F)(F)F.O=C(O)C(F)(F)F	1.939
CN(Cc1ncc(C(C)(C)C)o1)C1CCCN(c2cccnn2)C1 (centres undefined)	-2.807
Cc1noc(C)c1CN(C)C(C)c1cccs1 (centres undefined)	-4.592
CC(NCc1cccnc1)c1cc2c(cc1Br)OCCO2 (centres undefined)	-3.161
CC(=O)N1CCC2(CC1)CC(Oc1ccccc1)CO2 (centres undefined)	-5.824
CCc1nc(C)c(C(=O)N(C)Cc2cnn(-c3cccc(OC)c3)c2)s1	-4.854
COc1ccc(CNC(=O)N2CCc3sccc3C2)cc1O	11.16
CCCNC(=O)C(C)Nc1ccc(COCC)cc1 (centres undefined)	-5.955

Structure (SMILES)	Percent Effect [%]
Cc1cnc(N2CCC3(CCC(C(=O)NC(C)C)C3)CC2)nc1.O=C(O)C(F)(F)F (centres undefined)	-24.15
Cc1noc(C)c1CN1CCN(C(=O)Cn2cncn2)CC1	-5.281
O=S(=O)(Cc1ccc(F)cc1)N1CCN(CC(O)C2CC2)CC1 (centres undefined)	-13.11
CC(C)SCc1cccc(NC(=O)NC(C)c2nc[nH]n2)c1 (centres undefined)	-14.93
Cc1nc(CN2CCCC(NCc3ccc4ccccc4c3)C2)no1 (centres undefined)	117
C[C@@H]1CN(C(=O)c2ccc(C#N)nc2)CC[C@@]1(O)C1CCOCC1	-17.54
COc1ccc(Cn2nc(C(N)=O)ccc2=O)c(Cl)c1	8.088
COc1c(NS(=O)(=O)c2cc(C)ccc2C)c(C)nn1C	9.711
CC(CO)(NC(=O)Nc1nncs1)C1CCCCC1 (centres undefined)	-9.276
Cc1cccc(C(C(=O)N2CC(c3ccccn3)C2)N(C)C)c1 (centres undefined)	-0.3127
Cc1nccn1CCCC(=O)N1CCC2(CCC(=O)N(C(C)C)C2)CC1	98.73
CNc1ccnc(N2CCCC(C(=O)c3ccccn3)C2)n1 (centres undefined)	-24.75
Cn1cc(-c2cnc(-c3ccnn3C)nc2)cc1C(=O)N1CCCC1	85.82
COc1cc(C(C)=O)ccc1OC12CCCN(CC1)C2 (centres undefined)	108.8
O=C(O)C(F)(F)F.c1coc(CN2CCO[C@H]3[C@H](OCC4CC4)CC[C@@H]32)c1	120.5
Cc1noc(-c2ccc(N3CCCC(C(=O)O)C3)nc2)n1 (centres undefined)	-4.979
CN(Cc1ccco1)Cc1ccccc1CNC(=O)c1cc[nH]n1	-6.684
CCc1nsc(N2CCN(CC(=O)Nc3c(C)n[nH]c3C)CC2)n1	-25.55
CCC(CC(=O)Nc1ccc2c(c1)CC(=O)N2)c1ccccc1 (centres undefined)	3.416
CC(C)c1nc(CN2CCCCC2Cn2cncn2)cs1 (centres undefined)	82.22
CC[C@H]1COCCN1C(=O)c1cnc(N2CCN(C)CC2)nc1C	-29.22
Cc1cc2nc(CO[C@H]3CN(C4CCC4)C[C@H]3F)[nH]c2cc1C	-5.771
CCn1nc(C)c(CNC(=O)NCC(C)(O)c2ccc(C)o2)c1C (centres undefined)	57.07
CN(C)S(=O)(=O)N1CC[C@]2(C[C@H](OCc3ccccn3)CO2)C1.O=C(O)C(F)(F)F	14.62
